{"source": "PubChem BioAssay AID686979", "about": "(National Center for Advancing Translational Sciences (NCATS), 2013)", "note": "Among all 420,000 compounds or so, about 50,000 (12%) were called active. Not shown: some 26% with an inconclusive outcome. Shown is part of a subset that was picked to be rich in actives. Unmarked numbers belong to inactive results. Calls come from the whole dose curve; as a rule, active = well fitted inhibition curve with a large enough effect; inconclusive = small, poorly fitted or top-dose-only effect; inactive = flat fitted curve, though single readings scatter. % is set by controls: 0 for no effect and ±100 for the full control effect; potency is the fitted concentration of half-maximal effect.", "data": [{"assay": "qHTS for Inhibitors of human tyrosyl-DNA phosphodiesterase 1 (TDP1): qHTS in cells in presence of CPT; note: nearly all actives have a fitted effect of over 55% in size", "conditions": "chicken DT40 Tdp1-/-;hTDP1 cells + 20 nM CPT, ATP luminescence, 48 h; series mostly up to 46.2 µM; activity change, negative = growth inhibition: at the top concentration", "outline": "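Chicken DT40 Tdp1-/- cells complemented with human TDP1, 400 cells/well, exposed to compounds plus 20 nM camptothecin for at least 48 h at 37 C; viability read as ATP content by CellTiter-Glo luminescence.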", "units": {"activity change, negative = growth inhibition": "%"}, "values": [{"smiles": "Cc1ccc(CN2CCNC(=O)C2CC(=O)NCc2csc(C(C)C)n2)cc1", "note": "(centres undefined)", "activity change, negative = growth inhibition": -14.1}, {"smiles": "CCOc1ccc(NC(=O)c2c(NC(=O)Cc3ccccc3)sc3c2CCCCC3)cc1", "Potency": "18.4 µM (active)"}, {"smiles": "CCC(=O)c1ccc(OCC(=O)Nc2ccc3nc(C)sc3c2)cc1", "Potency": "16.4 µM (active)"}, {"smiles": "O=C(N/N=C/c1ccc([N+](=O)[O-])o1)c1cn(-c2ccccc2)nc1-c1ccc(F)cc1", "Potency": "7.31 µM (active)"}, {"smiles": "Cc1ccc(C(=O)NNC(=O)CSc2nnc3ccccn23)cc1", "activity change, negative = growth inhibition": 1.45}, {"smiles": "Cc1ccccc1C(=O)NC(=S)Nc1ccc(N2CCN(C(=O)c3ccccc3)CC2)cc1", "Potency": "10.3 µM (active)"}, {"smiles": "Cc1ccc2nc(SCC(=O)N3CC(C)OC(C)C3)nc(=O)n2c1", "note": "(centres undefined)", "activity change, negative = growth inhibition": 15.6}, {"smiles": "CNC(=O)C1CCN(S(=O)(=O)c2c(C)noc2/C=C/c2cccc(C)c2)CC1", "activity change, negative = growth inhibition": -10.1}, {"smiles": "CC1CC(C)CN(S(=O)(=O)c2cccc(C(=O)N3C(=O)c4cccc(N)c4C3=O)c2)C1", "note": "(centres undefined)", "activity change, negative = growth inhibition": 5.09}, {"smiles": "COc1ccc(/C=N/S(=O)(=O)c2ccccc2)cc1OC", "activity change, negative = growth inhibition": 4.71}, {"smiles": "O=C(Nc1cccc(F)c1)[C@@H]1CCCN1", "activity change, negative = growth inhibition": 2.38}, {"smiles": "CC(OC(=O)c1cc2ccccc2[nH]1)C(=O)N(C)c1ccccc1", "note": "(centres undefined)", "activity change, negative = growth inhibition": -28.6}, {"smiles": "O=C(CC1C(=O)N(c2ccccc2)C(=O)N1CCc1cccs1)Nc1ccc(F)cc1", "note": "(centres undefined)", "activity change, negative = growth inhibition": -4.18}, {"smiles": "COc1ccc(CC(=O)NC(C)CCc2ccccc2)cc1", "note": "(centres undefined)", "activity change, negative = growth inhibition": 0.105}, {"smiles": "COc1ccc(OC)c(Nc2nc(-c3ccc(O)c(O)c3)cs2)c1", "Potency": "0.82 µM (active)"}, {"smiles": "COC(=O)CNC(=O)c1cc(-c2ccncc2)nc2ccccc12", "activity change, negative = growth inhibition": 16.5}, {"smiles": "COc1ccccc1Cn1c(=S)[nH]c2cc(C(=O)N3CCN(C)CC3)ccc2c1=O", "activity change, negative = growth inhibition": -23.2}, {"smiles": "Nc1nc(NCc2ccccc2)n(-c2ccccc2)n1", "activity change, negative = growth inhibition": -6.22}, {"smiles": "CC1=CC(C)(C)Nc2ccc(OC(=O)CN3C(=O)C4CCCCC4C3=O)cc21", "note": "(centres undefined)", "Potency": "1.64 µM (active)"}, {"smiles": "O=C(CN1C2=NCCN2c2ccccc21)c1cccs1", "activity change, negative = growth inhibition": -13.6}, {"smiles": "Cc1ccc(C)c(N2CCN(CCCNC(=O)Nc3ccc(Cl)cc3)CC2)c1", "Potency": "7.31 µM (active)"}, {"smiles": "Cc1c(Cl)cccc1NC(=O)[C@@]1(CC(=O)O)CC(/C=C/c2ccccc2)=NO1", "activity change, negative = growth inhibition": 3.33}, {"smiles": "Cc1ccccc1NC(=O)c1nn(-c2ccc(F)c(F)c2)ccc1=O", "activity change, negative = growth inhibition": -1.27}, {"smiles": "COc1cc(OC)cc(C(=O)NC(C(=O)N2CCC2)C(C)C)c1", "note": "(centres undefined)", "activity change, negative = growth inhibition": -15.4}]}]}
